Data: PubChem BioAssay (NCATS)
Unmarked numbers belong to inactive results. Inconclusive results are not listed. Where a call stands in place of a potency, no number is given. Active and inactive are the calls of the source. The call rests on the fitted dose curve; in most records, active means well fitted curve in the direction sought with a large enough effect; inconclusive means small, poorly fitted or top-dose-only effect, or another doubt; inactive means no such curve, though single readings can be large; an effect the other way counts as inactive or inconclusive.

Key:
[1] = molecular target: Glutathione peroxidase 1 (Homo sapiens) (UniProt P07203); assay: Primary qHTS Assay for Inhibitors of Recombinant Selenoprotein Glutathione Peroxidase 1 (GPX1) (AID 1845191); further: nearly all actives have a fitted effect of over 65% in size; further: potency means the concentration at half of the fitted maximal effect
Method in brief: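 Recombinant GPX1 (10 nM final) was preincubated with compound for 30 min at room temperature, then reacted with 1 mM GSH, 0.5 mM CHP, 0.5 mM NADPH and 100 nM glutathione reductase; NADPH fluorescence (340/450 nm) was read at 0 and 15 min.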

[2] = molecular target: Phospholipid hydroperoxide glutathione peroxidase GPX4 (Homo sapiens) (UniProt P36969); assay: Primary qHTS Assay for Inhibitors of Recombinant Selenoprotein Glutathione Peroxidase 4 (GPX4) (AID 1845192); further: nearly all actives have a fitted effect of over 65% in size; further: potency means the concentration at half of the fitted maximal effect; on activity change, negative = inhibition: series mostly up to about 50 µM
Method in brief: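 GR-coupled readout: 100 nM GR, 1 mM GSH, 0.5 mM NADPH; NADPH fluorescence (ex 340/em 450 nm) read at t=0 and after 15 min RT. GPX4 200 nM, preincubated 30 min with compound; substrate 0.5 mM CHP.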

[3] = molecular target: Luciferin 4-monooxygenase (Photinus pyralis) (UniProt P08659); assay: Primary firefly luciferase (FLuc) qHTS assay for identification of artifact compounds. (AID 1845220); further: nearly all actives have a fitted effect of over 60% in size; on activity change, negative = inhibition: series mostly up to about 54 µM
Method in brief: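 qHTS, 15 min compound preincubation with substrate (10 uM luciferin, 10 uM ATP) at RT, then 10 nM FLuc; 5 min; luminescence; % inhibition vs no-enzyme/DMSO controls, 4-parameter Hill fit.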

[4] = Primary fluorescence-based thiol-reactive (MSTI) qHTS assay for identification of artifact compounds. (AID 1845221); further: nearly all actives have a fitted effect of over 65% in size; further: potency means the concentration at half of the fitted maximal effect;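 on activity change, negative = thiol reactive: series mostly up to about 54 µM; thiol-reactive compounds lower the probe fluorescence signal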
Method in brief: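 Compounds were incubated 1 h at room temperature in the dark with the MSTI probe (4 uM) in PBS pH 7.4, 2% DMSO. Signals were normalized between Acetyl-MSTI and MSTI.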

[5] = system: Nanoluciferase (engineered Oplophorus gracilirostris luciferase); assay: Primary Nanoluciferase (NLuc) qHTS assay for identification of artifact compounds. (AID 1845222); further: series mostly up to about 54 µM
Method in brief: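 Luminescence read-out of secreted NLuc in S16 cell conditioned medium (1:55); compounds tested with 15 min RT preincubation, then Nano-Glo substrate 1:100, 5 min. % inhibition vs no-enzyme and DMSO controls, 4-parameter Hill fit.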

[6] = Primary redox qHTS assay for identification of artifact compounds. (AID 1845223)
Method in brief: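 Amplex Red (25 uM) and HRP (250 mU/mL) in HBSS, with compounds for 15 min, then 250 uM DTT for 30 min, room temperature, dark. Fluorescence 525/598 nm read; normalized to DMSO and 10 uM DA3003; Hill fit.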

Glutathione peroxidase 1 (Homo sapiens), sequence (P07203 whole entry, looked up): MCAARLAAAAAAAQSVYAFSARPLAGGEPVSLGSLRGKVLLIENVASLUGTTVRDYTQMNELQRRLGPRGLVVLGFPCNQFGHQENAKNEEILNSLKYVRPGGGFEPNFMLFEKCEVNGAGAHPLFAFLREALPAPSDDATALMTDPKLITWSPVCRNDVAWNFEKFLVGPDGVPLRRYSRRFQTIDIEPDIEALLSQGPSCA
Phospholipid hydroperoxide glutathione peroxidase GPX4 (Homo sapiens), sequence (P36969 whole entry, looked up): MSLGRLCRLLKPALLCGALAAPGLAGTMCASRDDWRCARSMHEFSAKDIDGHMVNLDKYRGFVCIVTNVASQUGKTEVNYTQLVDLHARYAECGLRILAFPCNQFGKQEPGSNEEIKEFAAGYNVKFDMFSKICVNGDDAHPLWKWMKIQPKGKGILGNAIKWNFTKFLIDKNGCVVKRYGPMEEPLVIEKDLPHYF

## O=C(OC[C@H]1O[C@H](O[C@]2(CO)O[C@H](CO)[C@@H](O)[C@@H]2O)[C@H](O)[C@@H](O)[C@@H]1O)c1ccccc1
[1]
  Potency: inactive
[2]
  Potency: inactive
[3]
  Potency: inactive
[4]
  Potency: inactive
[5]
  Potency: inactive
[6]
  Potency: inactive

## Cc1c[nH]c2nccc(Oc3c(F)cc(Nc4cc(Cl)nc(N)n4)cc3F)c12
[1]
  Potency: inactive
[2]
  Potency: inactive
[3]
  Potency: inactive
[4]
  Potency: inactive
[5]
  Potency: inactive
[6]
  Potency: inactive

## COc1ccc(-c2ccc3c(N4CCOCC4)nc(N4CC(C)OC(C)C4)nc3n2)cc1CO (stereo not given)
[1]
  Potency: 18 µM (active)
[2]
  Potency: 22.7 µM (active)
[3]
  Potency: inactive
[4]
  Potency: inactive
[5]
  Potency: inactive
[6]
  Potency: inactive

## NC(=O)[C@H](O[C@@H]1O[C@H](CO)[C@@H](O)[C@H](O)[C@H]1O)c1ccccc1
[1]
  Potency: inactive
[2]
  Potency: inactive
[3]
  Potency: inactive
[4]
  Potency: 16.5 µM (active)
[5]
  Potency: inactive
[6]
  Potency: inactive

## CC1=CC(=O)CC(C)(C)[C@H]1/C=C/C(CO)O[C@@H]1O[C@H](CO)[C@@H](O)[C@H](O)[C@H]1O (stereo not given in full)
[1]
  Potency: inactive
[2]
  Potency: inactive
[3]
  Potency: inactive
[4]
  Potency: 11.7 µM (active)
[5]
  Potency: inactive
[6]
  Potency: inactive

## COc1cc(O)cc(C)c1C(=O)O[C@@H]1[C@H](O)[C@@H](CO)O[C@H]1n1ccc(=O)[nH]c1=O
[1]
  Potency: inactive
[2]
  Potency: inactive
[3]
  Potency: inactive
[4]
  Potency: inactive
[5]
  Potency: inactive
[6]
  Potency: inactive

## CC(C)c1nnc(-c2ccc(-c3ccccc3)nc2)n1-c1cccc2nonc12
[1]
  Potency: inactive
[2]
  Potency: inactive
[3]
  Potency: inactive
[4]
  Potency: inactive
[5]
  Potency: inactive
[6]
  Potency: inactive

## CC(C(O)/C=C/C(C)(C)O)C1CCC2(C)C3C(=O)C=C4C(CCC(O)C4(C)C)C3(C)CCC12C (stereo not given)
[1]
  Potency: inactive
[2]
  Potency: inactive
[3]
  Potency: inactive
[4]
  Potency: inactive
[5]
  Potency: inactive
[6]
  Potency: inactive

## C[C@@H]1N[C@H]2N(C1=O)c1ccccc1[C@@]2(O)C[C@@H]1C(=O)N[C@@H](C)c2nc3ccccc3c(=O)n21
[1]
  Potency: inactive
[2]
  Potency: inactive
[3]
  Potency: inactive
[4]
  Potency: inactive
[5]
  Potency: inactive
[6]
  Potency: inactive

## C[C@@H]1CC[C@]2(C(=O)O)CC[C@]3(C)C(=CCC4[C@@]5(C)CC[C@H](O)C(C)(C)C5C(O)C[C@]43C)[C@@H]2[C@]1(C)O (stereo not given in full)
[1]
  Potency: inactive
[2]
  Potency: inactive
[3]
  Potency: inactive
[4]
  Potency: 13 µM (active)
[5]
  Potency: inactive
[6]
  Potency: inactive

## COC(=O)C1=CO[C@@H](O[C@@H]2O[C@H](CO)[C@@H](O)[C@H](O)[C@H]2O)[C@H]2[C@@H]1CC(OC)O[C@@H]2C (stereo not given in full)
[1]
  Potency: inactive
[2]
  Potency: inactive
[3]
  Potency: inactive
[4]
  Potency: 10.3 µM (active)
[5]
  Potency: inactive
[6]
  Potency: inactive

## COc1ccc(CC2NCCc3c2[nH]c2ccc(C)cc32)cc1OC (stereo not given)
[1]
  Potency: inactive
[2]
  Potency: inactive
[3]
  Potency: inactive
[4]
  Potency: inactive
[5]
  Potency: inactive
[6]
  Potency: inactive

## COC(=O)c1ccc(OC(CO)C(O)c2ccc(O)c(OC)c2)c(OC)c1 (stereo not given)
[1]
  Potency: inactive
[2]
  Potency: inactive
[3]
  Potency: inactive
[4]
  Potency: inactive
[5]
  Potency: inactive
[6]
  Potency: inactive

## COc1cc(Nc2nc3c(s2)CCCC3c2ccc(F)cc2)ccc1-n1cnc(C)c1 (stereo not given)
[1]
  Potency: inactive
[2]
  Potency: inactive
[3]
  Potency: inactive
[4]
  Potency: 11.9 µM (active)
[5]
  Potency: inactive
[6]
  Potency: inactive

## CC1=C(C(=O)O)/C(=C\CO[C@@H]2O[C@H](CO)[C@@H](O)[C@H](O)[C@H]2O)C(OC(=O)/C=C\c2ccc(O)cc2)C1 (stereo not given in full)
[1]
  Potency: inactive
[2]
  Potency: inactive
[3]
  Potency: inactive
[4]
  Potency: 4.62 µM (active)
[5]
  Potency: inactive
[6]
  Potency: inactive

## OC[C@H]1O[C@@H](OC(CCCCc2ccc(O)cc2)CCc2ccc(O)cc2)[C@H](O)[C@@H](O)[C@@H]1O (stereo not given in full)
[1]
  Potency: inactive
[2]
  Potency: inactive
[3]
  Potency: inactive
[4]
  Potency: inactive
[5]
  Potency: inactive
[6]
  Potency: inactive

## C/C1=C\C[C@]2(C)C(=O)C(O)=C([C@H](C)CO)[C@H]2C/C=C(\C)[C@@H](O)CC/C(C)=C/CC1
[1]
  Potency: inactive
[2]
  Potency: inactive
[3]
  Potency: inactive
[4]
  Potency: inactive
[5]
  Potency: inactive
[6]
  Potency: inactive

## CCCC1(c2ccccc2)NC(=O)N(CC(=O)N(C)Cc2c(F)cccc2Cl)C1=O (stereo not given)
[1]
  Potency: inactive
[2]
  Potency: inactive
[3]
  Potency: inactive
[4]
  Potency: inactive
[5]
  Potency: inactive
[6]
  Potency: inactive

## CC(=O)O[C@@H]1[C@H](O[C@@H]2O[C@@H](CO)[C@H](O)[C@H]2O)[C@@H](O[C@@H]2O[C@@H](C)[C@H](O[C@@H]3OC[C@@H](O)[C@H](O)[C@H]3O)[C@@H](O)[C@H]2O)[C@H](OC(=O)[C@]23CCC(C)(C)C[C@H]2C2=CCC4[C@@]5(C)CC[C@H](O[C@@H]6O[C@H](C(=O)O)[C@@H](O)[C@H](O)[C@H]6O[C@@H]6O[C@H](CO)[C@H](O)[C@H](O)[C@H]6O)[C@@](C)(C=O)C5CC[C@@]4(C)[C@]2(C)CC3)O[C@@H]1C (stereo not given in full)
[1]
  activity, negative = inhibition: -3.42% [at 9.52 µM]
[2]
  activity change, negative = inhibition: 2.32% [at 9.73 µM]
[3]
  activity change, negative = inhibition: 4.46% [at 11.6 µM]
[4]
  activity change, negative = thiol reactive: 321% [at 11.5 µM]
[5]
  activity, negative = inhibition: 0% [at 11.6 µM]
[6]
  redox activity (% of DA3003): 1.35% [at 11.5 µM]

## C=C1CC[C@@H]2[C@@](C)(CO[C@@H]3O[C@H](CO)C(O)[C@H](O)C3O)[C@H](O)CC[C@@]2(C)[C@@H]1CC/C(C)=C/CO (stereo not given in full)
[1]
  Potency: inactive
[2]
  Potency: inactive
[3]
  activity change, negative = inhibition: -1.11% [at 11.6 µM]
[4]
  activity change, negative = thiol reactive: 21.9% [at 11.5 µM]
[5]
  activity, negative = inhibition: 2.18% [at 11.6 µM]
[6]
  redox activity (% of DA3003): 11.9% [at 11.5 µM]
